Reference: PubChem BioAssay AID1159580 (chemical genetic matrix, 2015)
The campaign covered roughly 5,500 compounds. About 2,000 (36%) were called active. Another 18% or so got no clear call; they are omitted. Rule as the data show it: active = normalized growth mostly below about 0.91 (no sharp cut-off); inconclusive = no clear call, values can overlap the other calls; inactive = mostly above about 0.92. Some of the results follow.

Test: chemical genetic growth profiling, strain panel (AID 1159580);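 also: tested at 20 µM; growth read once vehicle control cultures reached saturation at 30 °C; 1 = growth at the plate median or of vehicle wells; lower values mean less growth of the strain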
Details: S. cerevisiae deletion strains, growth OD

Measured: normalized growth

O=c1cc(N2CCOCC2)oc2c(-c3ccccc3)cccc12
inactive: locus YAL013W, strain DEP1, stronger effect = lower value 1.03 | locus YAL040C, strain CLN3, stronger effect = lower value 0.996 | locus YCL061C, strain MRC1 (second series), stronger effect = lower value 1.01 | locus YDR150W, strain NUM1, stronger effect = lower value 0.992 | locus YDR363W, strain ESC2, stronger effect = lower value 0.995 | locus YER002W, strain NOP16, stronger effect = lower value 1 | locus YMR263W, strain SAP30, stronger effect = lower value 0.992 | locus YNL175C, strain NOP13, stronger effect = lower value 0.996 | locus YNL197C, strain WHI3, stronger effect = lower value 0.991 | locus YNL224C, strain SQS1, stronger effect = lower value 0.999 | locus YNL322C, strain KRE1, stronger effect = lower value 1.01 | locus YOR083W, strain WHI5 (second series), stronger effect = lower value 0.986 | locus YPL241C, strain CIN2, stronger effect = lower value 0.998
